Bioassay records: PubChem, several laboratories
Most compounds without a hit are left out; they make up all but 5.4% or so of the library.
PHOSPHO1 inh = inhibitors of human PHOSPHO1 phosphatase | Q8TCT1 | recombinant PHOSPHO1, absorbance phosphatase assay | inhibition, % at 13.3 µM | 290,000 compounds, 1.1% hits; in the data active = inhibition above about 60%
ALR inh = inhibitors of human sulfhydryl oxidase ALR; P55789; purified ALR, DTT oxidation, H2O2 HRP-luminol luminescence; inhibition, % (test concentration not listed); 290,000 compounds, 3.8% hits;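 active = mean replicate inhibition above about 79%, with every replicate also reaching it, limit read from the data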
Target sequence (P55789 whole entry, looked up): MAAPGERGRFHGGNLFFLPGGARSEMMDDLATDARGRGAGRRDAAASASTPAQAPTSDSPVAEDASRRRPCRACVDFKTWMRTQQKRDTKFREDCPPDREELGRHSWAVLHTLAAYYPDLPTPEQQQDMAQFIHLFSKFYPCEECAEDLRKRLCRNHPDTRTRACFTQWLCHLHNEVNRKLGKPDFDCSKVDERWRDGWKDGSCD
aDG glyco up = alpha-DG glycosylation activation; 360,000 compounds, 0.22% hits; AID 624168; activation, % at 10 µM; Pro5-aDG cells, alpha-DG glycosylation AlphaScreen (IIH6); 0% Pro5, 100% B10-LARGE cell signal;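 active = activation of at least 8% versus controls, or a plate z-score of at least 8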;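 also: Pro5 are CHO cells carrying HIG-tagged alpha-DG that lacks glycosylation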
rCAG RNA binder = molecules binding r(CAG) RNA repeats; r(CAG) RNA repeat, TO-PRO-1 dye displacement fluorescence; inhibition, % at 3 µM; 370,000 compounds, 1.3% hits;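 active = inhibition above the plate cutoff, the mean of all test compounds on that plate plus 3 SD, cut at about 35% in these data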;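 also: higher means more dye released from RNA so lower well fluorescence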
A3A deaminase = human APOBEC3A DNA deaminase inhibition. P31941. recombinant A3A, FAM/TAMRA ssDNA deamination fluorescence. inhibition, % at 20 µM. 330,000 compounds, 0.41% hits. AID 493011;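 active = at least 40% inhibition at 20 µM here, with at most 30% in a related deaminase screen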
A3G deaminase = APOBEC3G (human) deaminase inhibition; Q9HC16; recombinant A3G, ssDNA deamination FAM/TAMRA fluorescence; inhibition, % at 20 µM; 330,000 compounds, 0.28% hits; AID 493012;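 active = inhibition of at least 40% at 20 µM, with no more than 30% in the related APOBEC3A deaminase screen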
Target sequence (Q9HC16 whole entry, looked up): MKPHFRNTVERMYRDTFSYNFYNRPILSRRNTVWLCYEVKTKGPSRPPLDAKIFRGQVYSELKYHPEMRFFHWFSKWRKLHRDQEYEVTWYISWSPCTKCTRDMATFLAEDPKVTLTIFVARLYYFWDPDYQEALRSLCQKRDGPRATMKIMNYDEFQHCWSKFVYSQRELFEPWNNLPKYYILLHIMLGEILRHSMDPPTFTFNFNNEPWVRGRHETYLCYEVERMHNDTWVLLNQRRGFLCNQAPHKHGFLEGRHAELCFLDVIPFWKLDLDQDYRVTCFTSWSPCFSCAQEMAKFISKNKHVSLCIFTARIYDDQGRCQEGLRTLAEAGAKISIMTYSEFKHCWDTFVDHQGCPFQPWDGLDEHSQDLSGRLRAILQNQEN
rCAG bind conf = r(CAG) RNA repeat binding, confirmation | shares compounds with rCAG RNA binder | TO-PRO-1 dye displacement fluorescence | inhibition, % at 3 µM | 4,300 compounds, 70% hits;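 active = inhibition above a per-plate cutoff, the mean inhibition of sample wells plus 3 SD, cut at about 35% in these data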;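 also: loss of TO-PRO-1 fluorescence as compound displaces dye from 1x1 AA loop RNA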
dCAG dye counter = DNA CAG dye complex inhibition counter-screen; inhibition, % at 3 µM; 4,300 compounds, 94% hits; d(CAG) DNA oligo TO-PRO-1 dye displacement, fluorescence; AID 652068; shares compounds with rCAG RNA binder;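 active = inhibition above its plate's cutoff, the mean test-well inhibition plus 3 SD, cut at about 4.8% in these data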;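 also: hits displace the dye from DNA and so lower well fluorescence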
Of the large screens only hits and unclear results are named; the others gave an inactive call (follow-up assays come after a bar, where shown).

CC(C)c1ccc(NC(=O)CSc2nc(=O)[nH]c3c2CCCC3)cc1	none (no result: PHOSPHO1 inh)
COC(=O)CCCn1cc(CN2CC(N3CCCCC3)CS2(=O)=O)nn1 (configuration not stated)	none (no result: PHOSPHO1 inh, ALR inh, A3A deaminase, A3G deaminase)
O=c1[nH]cnc2nc(-c3ccccc3)c(-c3ccccc3)nc12	none
O=C(Nc1cccc([N+](=O)[O-])c1)NC1CCCCN(Cc2cccc(Cl)c2)C1=O (configuration not stated)	none (no result: PHOSPHO1 inh, ALR inh, aDG glyco up, A3A deaminase, A3G deaminase)
COc1cc(SC)ccc1C(=O)N1CCN(c2ccccc2)CC1	none
O=C(NNC(=S)Nc1ccccc1Cl)c1ccccc1	ALR inh inconclusive
N#C/C(=N\Nc1ccc(S(=O)(=O)N2CCCCCC2)cc1)C(N)=S	rCAG RNA binder 45.0 | rCAG bind conf 44.0 | dCAG dye counter 13.9
COc1cc(NC(=O)c2ccc3c(c2)C(=O)N(CCC(C)C)C3=O)c(C(=O)O)cc1OC	none
CCn1c(=O)n(CC)c2cc(N3CCCC3)c(NC(=O)c3ccccc3F)cc21	none (no result: ALR inh)
Cc1c(C#N)c(NC(=O)CCl)n(Cc2ccc(F)cc2)c1C	none
COc1ccc(CN2c3ccccc3C(=O)CS2(=O)=O)cc1OC	rCAG RNA binder 35.5 (no result: PHOSPHO1 inh, ALR inh, aDG glyco up, A3A deaminase, A3G deaminase) | rCAG bind conf inactive | dCAG dye counter 6.5
O=C(O)/C(=C\c1ccc(Cl)c([N+](=O)[O-])c1)c1ccc(S(=O)(=O)N2CCCCC2)s1	rCAG RNA binder 38 | rCAG bind conf 68 | dCAG dye counter 29
Cc1ccc(-n2c(SCC(=O)c3ccc4c(c3)OCO4)nc3ccccc3c2=O)cc1	none (no result: PHOSPHO1 inh, ALR inh, aDG glyco up, A3A deaminase, A3G deaminase)
CCOc1ccc(-c2ccc(/C=C3/C(=N)N4C(C)=CSC4=NC3=O)o2)c([N+](=O)[O-])c1	rCAG RNA binder 49 | rCAG bind conf inactive | dCAG dye counter 12
Cc1cccc(NC(=S)N/N=C/c2c[nH]c3ccccc23)c1	rCAG RNA binder 35.6 (no result: ALR inh) | rCAG bind conf inactive | dCAG dye counter 13.9
CN1CCN(C(=O)c2cccc(-c3cnc4cnc(-c5ccccc5Oc5ccccc5)cn34)c2)CC1	none (no result: PHOSPHO1 inh, ALR inh, A3A deaminase, A3G deaminase)
COc1ccc(/C=C2\SC(=O)N(CC(=O)NNC(=O)c3ccccc3O)C2=O)cc1OC	rCAG RNA binder 50.5 | rCAG bind conf 45.9 | dCAG dye counter 15.7
CCCCCCCCN1C(=O)[C@@H](CC(=O)NCCc2ccccc2OC)C[C@@]2(C(=O)OC)C1=C[C@H](COCc1ccccc1)O[C@@H]2C	none (no result: PHOSPHO1 inh, ALR inh, aDG glyco up, A3A deaminase, A3G deaminase)
O=[N+]([O-])c1ccc(OC[C@@H](O)CN2CCC(C(O)(c3ccccc3)c3ccccc3)CC2)c(Cl)c1	none (no result: PHOSPHO1 inh, ALR inh, aDG glyco up, A3A deaminase, A3G deaminase)
COc1cc(CN2c3ccccc3C(=O)CS2(=O)=O)cc(OC)c1	rCAG RNA binder 47.0 (no result: PHOSPHO1 inh, ALR inh) | rCAG bind conf inactive | dCAG dye counter 8.5
CC(C)c1cc(C(C)C)c(S(=O)(=O)N2CCC(c3cn4ccccc4n3)CC2)c(C(C)C)c1	none (no result: PHOSPHO1 inh, ALR inh, aDG glyco up, A3A deaminase, A3G deaminase)
O=C1CC(c2ccccc2)=NN1c1nc(-c2ccccc2)cs1	rCAG RNA binder 65.1 (no result: ALR inh) | rCAG bind conf inactive | dCAG dye counter 15.0
O=C1CS(=O)(=O)N(Cc2ccccc2F)c2ccc(Br)cc21	rCAG RNA binder 44.2 (no result: PHOSPHO1 inh, ALR inh) | rCAG bind conf inactive | dCAG dye counter 13.3
COc1cc(OC)cc(C(=O)NCC2CCN(C(=O)C(=O)c3cccs3)CC2)c1	none (no result: PHOSPHO1 inh, ALR inh, aDG glyco up, A3A deaminase, A3G deaminase)
Cc1onc(-c2ccccc2)c1C(=O)NC(=S)Nc1sc2c(c1C#N)CCC(C)C2 (configuration not stated)	rCAG RNA binder 42 | rCAG bind conf inactive | dCAG dye counter 15
O=C(COc1ccccc1/C=C\c1[nH]c(=O)[nH]c(=O)c1[N+](=O)[O-])Nc1ccccc1	rCAG RNA binder 68.3 (no result: A3A deaminase, A3G deaminase) | rCAG bind conf 43.0 | dCAG dye counter 14.2
N#Cc1c(-c2cccs2)nc(SCc2ccc(Cl)cc2)[nH]c1=O	rCAG RNA binder 87.2 (no result: ALR inh) | rCAG bind conf 88.1 | dCAG dye counter 67.8
O=C(N[C@H](Cc1ccc(Cl)cc1)C(=O)O)OCC1c2ccccc2-c2ccccc21	rCAG RNA binder 40 | rCAG bind conf 66 | dCAG dye counter 24
COc1ccccc1OCC(=O)Nc1nnc(-c2ccco2)s1	PHOSPHO1 inh 74.5, rCAG RNA binder 57.9 (no result: ALR inh, A3A deaminase, A3G deaminase) | rCAG bind conf inactive | dCAG dye counter inactive
CCOC(=O)/C(C#N)=N/Nc1ccc(S(=O)(=O)N2CCc3ccccc32)cc1	rCAG RNA binder 39.9 | rCAG bind conf 42.2 | dCAG dye counter 15.1
CCCN(CC1CC1)c1nc(C)nc2c1nnn2Cc1ccccc1	none (no result: PHOSPHO1 inh, ALR inh, aDG glyco up, A3A deaminase, A3G deaminase)
c1ccc2c(c1)c1c(c3ccccc32)CN2CCCC2C1 (configuration not stated)	none (no result: PHOSPHO1 inh, ALR inh, A3A deaminase, A3G deaminase)
